# BAZ2B block – qHTS Assay for Inhibitors of BAZ2B. AlphaScreen BAZ2B-H3K14Ac peptide displacement. 360,000 compounds, 4.4% hits. Potency, µM (doses to about 114 µM), most hits filed as inhibitors. Bromodomain adjacent to zinc finger domain protein 2B (Homo sapiens), Q9UIF8; further: nearly all actives have a fitted effect of over 60% in size
# Target sequence (Q9UIF8 whole entry, looked up, the tested form may be a part): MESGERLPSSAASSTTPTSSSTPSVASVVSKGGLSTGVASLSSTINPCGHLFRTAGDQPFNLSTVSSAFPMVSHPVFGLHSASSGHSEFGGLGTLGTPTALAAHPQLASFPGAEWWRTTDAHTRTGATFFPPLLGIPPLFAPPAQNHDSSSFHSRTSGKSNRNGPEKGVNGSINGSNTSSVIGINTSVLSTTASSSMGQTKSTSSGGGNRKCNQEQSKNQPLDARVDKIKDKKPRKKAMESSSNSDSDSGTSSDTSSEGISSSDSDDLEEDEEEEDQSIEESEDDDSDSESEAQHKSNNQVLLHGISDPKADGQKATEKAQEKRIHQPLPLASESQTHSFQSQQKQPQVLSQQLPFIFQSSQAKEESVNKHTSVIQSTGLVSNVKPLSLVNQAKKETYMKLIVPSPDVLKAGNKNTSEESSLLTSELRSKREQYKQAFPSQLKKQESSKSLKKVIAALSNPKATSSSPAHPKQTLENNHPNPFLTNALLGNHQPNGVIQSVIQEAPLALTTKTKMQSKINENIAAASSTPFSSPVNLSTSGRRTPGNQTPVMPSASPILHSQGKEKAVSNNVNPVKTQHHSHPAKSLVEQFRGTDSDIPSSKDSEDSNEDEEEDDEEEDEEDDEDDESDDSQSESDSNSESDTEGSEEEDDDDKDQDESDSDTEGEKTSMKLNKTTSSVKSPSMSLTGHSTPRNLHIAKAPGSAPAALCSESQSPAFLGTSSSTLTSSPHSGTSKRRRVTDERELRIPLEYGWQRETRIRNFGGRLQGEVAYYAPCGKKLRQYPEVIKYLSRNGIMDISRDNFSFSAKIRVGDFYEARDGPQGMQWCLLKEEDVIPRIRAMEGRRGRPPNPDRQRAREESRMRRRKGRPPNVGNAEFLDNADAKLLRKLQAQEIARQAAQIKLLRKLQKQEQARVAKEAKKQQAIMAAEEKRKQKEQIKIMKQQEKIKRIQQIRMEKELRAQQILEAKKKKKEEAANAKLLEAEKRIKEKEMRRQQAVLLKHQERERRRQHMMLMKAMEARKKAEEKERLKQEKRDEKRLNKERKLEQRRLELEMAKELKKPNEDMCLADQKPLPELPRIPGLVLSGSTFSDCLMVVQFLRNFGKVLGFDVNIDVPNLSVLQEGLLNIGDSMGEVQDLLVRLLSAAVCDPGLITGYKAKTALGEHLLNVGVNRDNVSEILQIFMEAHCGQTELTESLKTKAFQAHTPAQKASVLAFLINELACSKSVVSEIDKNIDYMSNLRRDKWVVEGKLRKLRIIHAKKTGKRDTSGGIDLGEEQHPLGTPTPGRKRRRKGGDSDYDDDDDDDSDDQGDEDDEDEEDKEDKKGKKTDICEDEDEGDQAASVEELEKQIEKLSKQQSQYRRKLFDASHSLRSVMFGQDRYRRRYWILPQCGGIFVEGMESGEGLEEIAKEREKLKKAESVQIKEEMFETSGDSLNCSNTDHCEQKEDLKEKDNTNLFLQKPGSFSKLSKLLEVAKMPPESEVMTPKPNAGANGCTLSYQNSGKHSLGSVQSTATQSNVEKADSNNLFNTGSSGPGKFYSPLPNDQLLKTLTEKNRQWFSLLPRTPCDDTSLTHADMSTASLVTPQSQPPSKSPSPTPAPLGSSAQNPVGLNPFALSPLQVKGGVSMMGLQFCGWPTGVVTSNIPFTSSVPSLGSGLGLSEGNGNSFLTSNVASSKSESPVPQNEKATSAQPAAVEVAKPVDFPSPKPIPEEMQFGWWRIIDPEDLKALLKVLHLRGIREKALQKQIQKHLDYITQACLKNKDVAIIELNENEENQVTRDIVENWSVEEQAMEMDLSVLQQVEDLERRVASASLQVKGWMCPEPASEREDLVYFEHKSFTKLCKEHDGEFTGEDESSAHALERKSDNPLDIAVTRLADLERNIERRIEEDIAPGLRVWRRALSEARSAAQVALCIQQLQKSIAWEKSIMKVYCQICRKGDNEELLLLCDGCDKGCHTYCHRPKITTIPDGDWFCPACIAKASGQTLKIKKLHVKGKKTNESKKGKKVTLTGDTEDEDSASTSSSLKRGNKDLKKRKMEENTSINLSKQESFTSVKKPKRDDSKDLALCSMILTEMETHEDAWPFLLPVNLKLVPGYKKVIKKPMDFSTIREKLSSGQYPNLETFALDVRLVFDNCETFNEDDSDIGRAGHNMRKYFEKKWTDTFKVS
#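 AlphaScreen displacement of biotin-H3(5-23)K14Ac peptide (50 nM final) from BAZ2B (50 nM final) in PBS pH 7.4, 0.01% Tween-20; complex preformed 30 min RT, then compounds (top 110 uM) 30 min RT, beads 20 min dark.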
# JMJD2A Tudor – qHTS Assay for Inhibitors of JMJD2A-Tudor Domain. Lysine-specific demethylase 4A (Homo sapiens), O75164. AID 504339, 2011. AlphaScreen JMJD2A-Tudor / H3K4me3 peptide binding. Potency, µM (highest dose often 114 µM), most hits filed as inhibitors. 390,000 compounds, 4.4% hits; further: nearly all actives have a fitted effect of over 50% in size
# L3MBTL1 block – qHTS Assay for the Inhibitors of L3MBTL1; AlphaScreen L3MBTL1–H3K9me1 peptide binding; Lethal(3)malignant brain tumor-like protein 1 (Homo sapiens), Q9Y468; AID 485360, 2010; 230,000 compounds, 0.66% hits; Potency, µM (titrated, usually from 57.1 µM), most hits filed as inhibitors; further: nearly all actives have a fitted effect of over 60% in size
#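 AlphaScreen proximity signal between nickel-chelate acceptor and streptavidin donor beads (final 10 ug/mL) reports binding of 50 nM L3MBTL1 to 75 nM biotin-H3 K9me1 peptide; complex incubated with compounds 30 min at room temperature; cefsulodin titration as control.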
# G9a inh – qHTS Assay for Inhibitors of Histone Lysine Methyltransferase G9a; AID 504332, 2011; Potency, µM (highest dose often 102 µM), actives largely listed as inhibitors; Histone-lysine N-methyltransferase EHMT2 (Homo sapiens), Q96KQ7; 350,000 compounds, 8.8% hits; G9a H3K9 monomethylation, AlphaScreen, 2 h; further: nearly all actives have a fitted effect of over 75% in size
#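 AlphaScreen read-out: biotin-H3K9 peptide (500 nM) methylation by 20 nM enzyme with 20 uM SAM, 2 h at room temperature after 15 min compound preincubation; anti-monomethyl H3K9 antibody plus donor/acceptor beads, 10 min dark.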
# HP1b binding inh – HTS for Inhibitors of HP1-beta Chromodomain Interactions with Methylated Histone Tails. Chromobox protein homolog 1 (Homo sapiens), P83916. AlphaScreen HP1-beta / biotin-H3K9me3 peptide binding. Potency, µM (titrated, usually from 114 µM), most hits filed as inhibitors. 390,000 compounds, 0.56% hits. AID 540317, 2011; further: nearly all actives have a fitted effect of over 70% in size
#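 AlphaScreen: HP1-beta (50 nM) preformed 30 min with biotin-H3(1-18)K9me3 peptide (50 nM) in PBS pH 7.4, 0.01% Tween-20. Compound added for 30 min at RT, then streptavidin donor/nickel chelate acceptor beads (10 ug/mL) for 30 min.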
# Hits are given with their value; 0 = inactive; ? = inconclusive; - = no result given; [ ] = another dose, or the depositor's remark. Sampled rows, rich in hits. Any-hit rate of the full collection: about 11%. The call rests on the fitted dose curve; in most records, active means well fitted inhibition curve with a large enough effect; inconclusive means small, poorly fitted or top-dose-only effect; inactive means no such curve, though single readings can be large or run the other way.
SMILES,BAZ2B block,JMJD2A Tudor,L3MBTL1 block,G9a inh,HP1b binding inh
COc1ccc(OC)c(NC(=O)COC(=O)C2CCCCC2)c1,-,0,0,-,0
CCOC(=O)c1c(C)c(-c2ccccc2)n(CC(=O)Nc2cc(C)ccc2OC)c1C,0,0,-,0,0
COc1cc(-c2n[nH]c(=S)n2/N=C/c2cccn2C)cc(OC)c1OC,?,1.3µM,-,?,?
COc1ccccc1N1CCN(C2CCN(C(=O)COc3ccccc3)CC2)CC1,50µM,0,0,10µM,0
COC(=O)c1c(C)[nH]c(C)c1-c1ccc(C)cc1,?,0,-,0,0
O=C(CCN1CCN(c2ccc([N+](=O)[O-])cc2)CC1)c1ccc(Cl)cc1,?,?,-,14µM,0
O=S(=O)(NC[C@@H]1CCC[C@H](CNS(=O)(=O)c2c(F)cccc2F)C1)c1ccc2c(c1)OCCO2,0,0,0,0[12.7 µM],-
COc1ccc(OCC(=O)Nc2ccccc2C(=O)OCc2cc(=O)n3nc(C)sc3n2)cc1,0,0,-,0,0
Nc1nonc1C(=O)N/N=C/c1ccc(Br)o1,0,0,0,0,0
COc1ccc(NC(=O)/C(C#N)=C/c2ccc(OCc3cc(=O)n4nc(C)sc4n3)cc2)cc1,0,0,-,0,0
CCN(CC(=O)NCc1ccccn1)S(=O)(=O)c1ccc(Cl)cc1,0,0,0[11.4 µM],12.6µM,0
Cc1ccc(NC(=O)c2ccc(NCCCN3CCC(C)CC3)c([N+](=O)[O-])c2)cc1F,0,79.4µM,-,70.8µM,0
Cc1ccc(-c2nnc3ccccc3c2C(=O)Nc2ccc(C)c(F)c2)cc1,0,0,-,0,0
CC(C)Oc1ccc(C2c3c(oc4ccccc4c3=O)C(=O)N2CCCN2CCOCC2)cc1 (configuration not stated),?,0,-,?,0
Fc1ccc(/C=N/n2cnn(Cc3ccccc3Cl)c2=S)cc1,0,0,0,20µM,0
CCc1ccc(N2CC(C(=O)Nc3nc4ccc(S(C)(=O)=O)cc4s3)CC2=O)cc1 (configuration not stated),0,0,-,40µM,0
O=[N+]([O-])c1cccc(S(=O)(=O)NCCCn2ccnc2)c1,50µM,0,0,0,0
CCOC(=O)C(CC)n1nnc2sc(-c3ccccc3)cc2c1=O (configuration not stated),0,0,-,0,0
CC(=O)COc1nc2c(c(-c3ccco3)c1C#N)CCc1ccccc1-2,0,0,0,45µM,0
CCOc1ccc(NC(=S)N2CCN(S(C)(=O)=O)CC2)cc1,0,0,-,0,0
CCc1c(C)sc(NC(=O)c2cc(C)no2)c1C#N,?,0,-,13µM,0
CCOc1ccccc1CNC(=O)CSc1n[nH]c(-c2ccccc2)n1,0,0,-,0,0
O=C1c2ccccc2C(=O)c2c1cccc2-n1nnc2ccccc21,0,0,-,?,0
Cc1ccc(-n2c(Cn3nc(C(F)(F)F)cc3C)n[nH]c2=S)cc1,0,56.2µM,-,?,0
COc1ccc(S(=O)(=O)NC(Cc2cnc[nH]2)C(=O)O)cc1 (configuration not stated),0,12.6µM,0,?,0
SMILES,BAZ2B block,JMJD2A Tudor,L3MBTL1 block,G9a inh,HP1b binding inh
O=C(O)COc1nn(Cc2ccccc2)c2ccccc12,-,-,-,0[12.7 µM],-
COc1ccccc1CN(Cc1cc2cc3c(cc2[nH]c1=O)OCCO3)Cc1nnnn1Cc1ccco1,?,35.5µM,0,?,0
COc1ccc(-c2ccc(N(C)C)cc2)cc1C1C2C=CCCC2(C)C(=O)N1Cc1ccccc1 (configuration not stated),-,8.9µM,-,-,?
COc1ccc(NC(=O)CN2C(=O)C(c3ccc(C(C)(C)C)cc3)=NC2(C)C)cc1Cl,0,0,-,0,0
C/C(=N\Nc1ccccn1)c1ccc(S(=O)(=O)NCc2ccco2)cc1,50µM,0,0,0,?
Cc1cc(C)nc(SCC(=O)c2ccc(O)cc2O)n1,0,0,-,40µM,0
COc1ccc2c(c1OC)C(=O)O[C@H]2C1c2c(cc3c(c2OC)OCO3)CCN1C (some centres not stated),-,-,-,0[2.33 µM],-
Cc1ccc(NC(=O)C(=O)C2C(=O)Nc3ccccc32)cc1 (configuration not stated),0,0,0,?,0
CCCCn1c(=O)[nH]c(=O)c2c1nc(CN1C(=O)c3ccccc3S1(=O)=O)n2CCC,0,0,?,0,0
COc1nccnc1NS(=O)(=O)c1ccc(N/C=C2\CCCCC2=O)cc1,?,0,0,50.1µM,0
Cc1ccccc1CCNC(=O)c1ccc2c(c1)nc1n2CCCCC1,?,0,-,0,0
OC(COc1ccc2ccccc2c1Br)Cn1cnc(-c2ccccc2)c1 (configuration not stated),?,?,-,?,0
Cc1cc(NC(=O)c2ccc(S(=O)(=O)N(C)C)cc2)n(-c2ccccn2)n1,0,0,0,0[0.0925 µM],0
Cc1cccn2c(=O)c3cc(C(N)=S)c(=N)n(CCCOC(C)C)c3nc12,0,?,0,?,0
O=C(CSc1nc2c([nH]c3ccccc32)c(=O)n1-c1ccccc1)N1CCCC1,?,0,-,0,0
Cc1ccc(NC(=S)N(Cc2ccc(Cl)cc2)Cc2ccc(C(=O)O)cc2)cc1Cl,0,0,-,39.8µM,0
COc1ccc(CCCc2nnc(SCC(=O)Nc3ccccc3F)o2)cc1,0,0,-,0,0
COc1ccc(N2CCOCC2)c(NC(=O)c2cc3ccccc3o2)c1,0,0,-,?,0
CCc1ccc2nc3sc(C(=O)N4CCc5ccccc54)c(N)c3cc2c1,0,-,0,50.1µM,-
Cc1ccc(N2C(=O)CC(Sc3cccs3)C2=O)cc1 (configuration not stated),0,0,0,35.5µM,0
CCOC(=O)C1=C(c2ccccc2)N=c2s/c(=C\c3cc(OC)c(OC)c(OC)c3)c(=O)n2C1c1cccs1 (configuration not stated),?,0,0,?,0
Cc1cc(=O)c(C(=O)N[C@@H](C(=O)N[C@@H]2C(=O)N3C(C(=O)O)=C(CSc4nnnn4C)CS[C@H]23)c2ccc(O)cc2)c[nH]1,-,-,-,0[12.7 µM],-
Cc1cc(C(=O)CSc2nc(N)cc(N)n2)c(C)n1-c1cccc(F)c1,?,28.2µM,0,0,?
Cc1cc(OCCn2cnc3ccccc3c2=O)cc(C(C)C)c1,0,79µM,0,0,0
O=C(Nc1cccc(S(=O)(=O)NC2=NCCC2)c1)c1cc(-c2ccco2)nc2ccccc12,35µM,?,7.1µM,40µM,?
SMILES,BAZ2B block,JMJD2A Tudor,L3MBTL1 block,G9a inh,HP1b binding inh
COC(=O)C1=C(C)NC(=O)/C1=C\c1cc(C)n(-c2ccc(F)cc2)c1C,?,?,0,-,0
CC(C)c1cnc2c(c1SCC(=O)NC(C)(C)C)c(=O)n(C)c(=O)n2C,0,0,-,0,0
CC1(C)CN(c2cccc(Br)c2)C1=O,0,0,0,0,0
Cc1c2cnn(-c3ccccc3)c(=O)c2c(C)n1CCCC(=O)Nc1ccc(F)cc1F,?,0,-,0,0
Cc1ccc2cc(CCNC(=O)c3ccco3)c(=O)[nH]c2c1C,0,0,0,79µM,0
Cc1ccc(S(=O)(=O)N2CN(CC3CCCO3)c3nc4ccccc4nc32)c(C)c1 (configuration not stated),?,0,-,32µM,0
O=C(O)c1cccnc1Cl,?,0,0,?,0
CC1=C(C(=O)OCCCBr)C(c2ccc3c(c2)OCO3)NC(=O)N1 (configuration not stated),0,0,0,50µM,0

# Compound activity as filed in PubChem.
